Measurements as given in PubChem BioAssay (NCATS).
Results filed as inconclusive are left out. A number with no mark means an inactive call. Calls come from the whole dose curve; as a rule, active = well fitted curve in the direction sought with a large enough effect in the main read-out, with a control signal flat (not every such curve was filed as active); inconclusive = small, poorly fitted or top-dose-only effect, or effect the other way, or a change in a side signal; inactive = no such curve, though single readings can be large or run the other way.

test: qHTS Validation Assay to Find Inhibitors of Chronic Active B-Cell Receptor Signaling (AID 485345); conditions: ABC-DLBCL cells, chronic BCR signaling reporter, CBG luciferase; series mostly up to 46.1 µM; activity change: at the top concentration
Description: NIH Molecular Libraries Probe Production Network [MLPCN]
NIH Chemical Genomics Center [NCGC]
PI Name: Dr. R. Eric Davis
Diffuse large B-cell lymphoma (DLBCL) is the most common category of non-Hodgkin lymphoma, with ~20,000 new cases per year in the United States. DLBCL should be regarded as a collection of different neoplasms. Microarray gene expression analysis has defined two principal types of DLBCL, named for their similarity to normal B cell stages or activation states: a germinal center B-cell (GCB) type, and an activated B-cell (ABC) type. In ABC-DLBCL, a constitutive high-level activity of the NF-kappaB family of transcription factors has been observed (1) and NF-kappaB target genes are more highly expressed in ABC primary tumors than in GCB tumors. Functional studies have shown a constitutive high-level activity of the IkappaB (inhibitor of kappa-B) kinase (IKK) complex. […] Further analysis of DLBCL primary tumors for NF-kappaB target gene expression imply that although CARD11 is required for constitutive IKK activity in all ABC-DLBCL lines, mutations in CARD11 may be the root cause of IKK activation only in lines or tumors with such mutations. In other words, CARD11 mutations may explain NF-kappaB activation in only 10% of ABC-DLBCL cases. […] This process has been termed 'chronic active BCR signaling' (CABS).
The goal of this screen is to find small-molecule inhibitors of the CABS pathway found in ABC-DLBCL lines using a cell-based assay that measures IkappaBalpa stability, which has already been extensively validated in the OCI-Ly3 line (PubChem AID:445; REF: 4).
A cell-sensor assay for I-kappa-B-alpha stabilization has been developed. The assay uses green (CBG68) and red (CBR) emitting beetle luciferases [Chroma-GloTM developed by Promega Corp.] where the green luciferase is fused to IkappaBalpha and the red luciferase is present in its native state. Both luciferase genes are stably present in the TMD8 human ABC DLBCL cell line, but their expression is under the control of tetracycline-inducible promoters. Following the addition of doxycycline to induce expression of the luciferases, the green luminescence in control cultures rises only slowly because the CBG fusion partner IkappaBalpha is targeted by IKK activity for rapid degradation. In contrast, green luminescence rises rapidly in the presence of proteasome inhibitors or IKK inhibitors. The rise in red luminescence of CBR is not affected by proteasome or IKK inhibitors, and serves as normalization for cell number and nonspecific effects. Compounds were screened as a concentration-titration series that ranged from 46 uM to 3 nM.
NCGC Assay Protocol Summary:
Cells were seeded in 1536-well plates at 5000 cells/4uL in IMDM medium containing 0.5% FBS, w/o phenol red, 1% penicillin/streptomycin. Then, 23 nL of compounds or DMSO were delivered to each well using a pin tool. One uL 20ng/ml doxycycline was then dispensed into white solid 1536-well plates and the plates were incubated at 37C/5% C02 in a cell incubator for 4 hrs. Then 4 uL luminescent substrate mix (in-house prepared: 150 mM Tris-Cl, pH 7.6, 3 mM MgCl2, 1% Triton X-100, 5 mM DTT, 0.2 mM CoA, 0.15 mM ATP, 5 mM D-luciferin, final concentrations) was added to each well. The plate was incubated at r.t. for 10-15 min. The plates were measured on a ViewLux plate reader for green luminescence (540/20 nm filter) and red luminescence (618/8 nm filter). The green and red luminescent signals were corrected for red and green luminescence filter overlap using previously determined filter calibration constants (determined using the procedure outlined in the Promega Technical Manual; REF 4). The %Activity was determined from the ratio of corrected green/red luminescent values. MG132 were used as control. Green luminescent and ratio %Activity was determined by normalizing to the difference in signal between basal cells (0% Activity) and cells incubated with 10 uM of the proteasome inhibitor MG-132 (100% Activity). […]

Going from `Nc1ccc(-c2ccc3ccccc3n2)cc1` to `CNc1cc(NS(=O)(=O)c2ccc(N)cc2)nc(NC)n1`, the “activity change” value falls from -12.9% to -15.8%.

Compared with `NC(N)=NC(N)=Nc1ccccc1`, `NC(N)=NC(N)=Nc1cccc(Cl)c1` is lower in “activity change” value: 1.93% for the first, -0.496% for the second.

Going from `CCCCCC(O)CCCC(=O)O` (stereo not given) to `CCCCCCCCCC(=O)NC(CN1CCOCC1)[C@H](O)c1ccccc1` (stereo not given in full), the “activity change” value rises from -8.8% to -0.305%.

First: COc1ccc2c(c1)CCC1C2CC[C@@]2(C)C1CC[C@@H]2NCCCCCCN1C(=O)C=CC1=O (stereo not given in full)
Second: CC(=O)[C@H]1CCC2C3CC=C4C[C@@H](OS(=O)(=O)O)CC[C@]4(C)C3CC[C@@]21C (stereo not given in full)
The “activity change” value of the first is lower: -16.2% for the first, 1.63% for the second.

First: CN(CC[C@@H](Oc1ccc(C(F)(F)F)cc1)c1ccccc1)CC(=O)O
Second: CCCc1c(OCCCOc2ccc(OCC(=O)O)cc2)ccc(C(C)=O)c1O
The “activity change” value of the first is higher: 0.875% for the first, -10.3% for the second.

Compared with `O=C1C2C=CC=CC2=NC(=S)N1CCN1CCC(=C(c2ccc(F)cc2)c2ccc(F)cc2)CC1` (stereo not given), `c1ccc2c(c1)CC(N1CCN(c3cccc4c3OCCO4)CC1)C2` is lower in “activity change” value: -5.5% for the first, -22.1% for the second.

Compared with `CC(=O)O[C@H]1Cc2ccccc2N(C(N)=O)c2ccccc21`, `NC[C@@H]1O[C@H](c2ccccc2)Cc2c1ccc(O)c2O` is lower in “activity change” value: -3.28% for the first, -11.5% for the second.

Going from `CCSC(=N)N` to `NC(=O)CC[C@H](N)C(=O)O`, the “activity change” value falls from 2.64% to -0.277%.

Compared with `N[C@@H](CS(=O)O)C(=O)O`, `N[C@H](C(=O)O)[C@H](Cc1ccccc1)C(=O)O` is higher in “activity change” value: -14.2% for the first, -9.45% for the second.

Compared with `C[N+](C)(C)CC=O`, `NC/C=C\C(=O)O` is higher in “activity change” value: -1.56% for the first, 2.36% for the second.

Compared with `O=C(O)C1=CCCNC1`, `O=C(O)C1CN(CCCP(=O)(O)O)CCN1` (stereo not given) is lower in “activity change” value: 1.67% for the first, -0.67% for the second.

Compared with `Oc1cc2c(cc1O)C(c1ccccc1)CNCC2` (stereo not given), `NC(N)=[N+]1CCc2ccccc2C1` is higher in “activity change” value: 2.08% for the first, 3.77% for the second.

Compared with `COc1cc(CC(=O)O)ccc1O`, `O=C(O)Cc1ccc(O)c(O)c1` is higher in “activity change” value: -4.67% for the first, -2.11% for the second.

Compared with `N[C@@H](CCC(=O)N[C@H](CSN=O)C(=O)NCC(=O)O)C(=O)O`, `O=C(O)CCC(=O)N1CCCC1C(=O)O` (stereo not given) is lower in “activity change” value: -2.7% for the first, -5.08% for the second.

Compared with `O=C(c1ccc2c(c1)OCCO2)N1CCCCC1`, `COc1cc(N)c(Cl)cc1C(=O)OCCN1CCCCC1` is lower in “activity change” value: 2.49% for the first, -11.7% for the second.

Compared with `CNC(=O)c1cc2c(cn1)[nH]c1ccccc12`, `COC(=O)C1=C(C)NC(C)=C([N+](=O)[O-])C1c1ccccc1C(F)(F)F` (stereo not given) is higher in “activity change” value: -7.39% for the first, 11.6% for the second.

Going from `O=C(O)/C=C/c1ccc(O)c(O)c1` to `O=C(O)c1cc(=O)cc(C(=O)O)[nH]1`, the “activity change” value rises from -12% to -6.72%.

Compared with `O=c1ccn([C@@H]2O[C@H](COP(=O)(O)OP(=O)(O)O)[C@@H](O)[C@H]2O)c(=O)[nH]1`, `OC[C@H]1NC[C@@H](O)[C@@H]1O` is lower in “activity change” value: -1.55% for the first, -8.87% for the second.

Going from `COC(=O)C(N)Cc1ccc(Cl)cc1` (stereo not given) to `CC(C)NCC(O)COc1ccc(CC(N)=O)cc1` (stereo not given), the “activity change” value rises from -1.39% to 1.72%.

First: Nn1nnc2ccccc21
Second: NC1CONC1=O (stereo not given)
The “activity change” value of the first is higher: -2.46% for the first, -3.96% for the second.
